“And” between values parts separate entries of the source, which are not always exact repeats. Identical values can stand only once. About 2,000 (36%) of roughly 5,500 compounds were called active. Another 18% or so got no clear call; they are omitted. Rule as the data show it: active = normalized growth mostly below about 0.91 (no sharp cut-off); inconclusive = no clear call, values can overlap the other calls; inactive = mostly above about 0.92. The list shows a part of the results.
Test: chemical genetic growth profiling, strain panel (AID 1159580);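 also: tested at 20 µM; growth read once vehicle control cultures reached saturation at 30 °C; 1 = growth at the plate median or of vehicle wells; lower values mean less growth of the strain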
Conditions: S. cerevisiae deletion strains, growth OD

Measured: normalized growth

CCN(CC)CCNc1ccc(CO)c2sc3ccccc3c(=O)c12
inactive: locus YAL013W, strain DEP1, hits give low values 1.01 | locus YAL021C, strain ccr4, hits give low values 0.994 | locus YAL026C, strain drs2, hits give low values 0.999 | locus YAL030W, strain snc1, hits give low values 1.01 | locus YBL061C, strain skt5, hits give low values 1 | locus YBR009C, strain hhf1, hits give low values 1.01 | locus YBR021W, strain FUR4, hits give low values 0.955 | locus YBR023C, strain chs3, hits give low values 1 | locus YBR171W, strain sec66, hits give low values 1.02 | locus YBR229C, strain ROT2, hits give low values 1 | locus YBR231C, strain swc5, hits give low values 1 | locus YBR279W, strain paf1, hits give low values 1 | locus YCL011C, strain gbp2, hits give low values 1 | locus YCL016C, strain dcc1, hits give low values 1 | locus YCL029C, strain bik1, hits give low values 1.01 | locus YCL069W, strain vba3, hits give low values 1.01 | locus YCR088W, strain abp1, hits give low values 1.01 | locus YDL005C, strain med2, hits give low values 1.01 | locus YDL035C, strain GPR1, hits give low values 0.992 | locus YDL040C, strain nat1, hits give low values 0.993 | locus YDL074C, strain BRE1, hits give low values 0.948 | locus YDL101C, strain DUN1, hits give low values 0.979 | locus YDL134C, strain PPH21, hits give low values 0.996 | locus YDL185W, strain tfp1, hits give low values 1 | locus YDL192W, strain arf1, hits give low values 1.01 | locus YDR001C, strain nth1, hits give low values 1.01 | locus YDR069C, strain doa4, hits give low values 1.01 | locus YDR101C, strain arx1, hits give low values 1 | locus YDR137W, strain rgp1, hits give low values 0.894 | locus YDR150W, strain NUM1, hits give low values 1 | locus YDR159W, strain sac3, hits give low values 1 | locus YDR162C, strain NBP2, hits give low values 0.969 | locus YDR195W, strain ref2 1.07 | locus YDR297W, strain sur2, hits give low values 1.01 | locus YDR318W, strain mcm21, hits give low values 1 | locus YDR334W, strain swr1, hits give low values 1 | locus YDR335W, strain msn5, hits give low values 1.02 | locus YDR388W, hits give low values 1.01 | locus YDR392W, strain spt3, hits give low values 0.999 | locus YDR502C, strain sam2, hits give low values 0.961 | locus YEL003W, strain gim4, hits give low values 1.01 | locus YEL037C, strain rad23, hits give low values 1.01 | locus YEL061C, strain CIN8 (second series), hits give low values 0.999 | locus YEL061C, strain CIN8, hits give low values 0.999 | locus YER015W, strain faa2, hits give low values 1 | locus YER016W, strain bim1, hits give low values 0.99 | locus YER110C, hits give low values 1.02 | locus YER111C, strain swi4, hits give low values 1 | locus YER155C, strain BEM2 (second series), hits give low values 0.972 | locus YER155C, strain BEM2, hits give low values 1.03 | locus YER167W, strain BCK2, hits give low values 1 | locus YFR010W, strain ubp6, hits give low values 0.999 | locus YGL078C, strain dbp3, hits give low values 1.01 | locus YGL086W, strain mad1, hits give low values 1 | locus YGL167C, strain pmr1, hits give low values 1.01 | locus YGL173C, strain kem1, hits give low values 1.01 | locus YGL227W, strain vid30, hits give low values 0.989 | locus YGL240W, strain doc1, hits give low values 1.01 | locus YGL248W, strain PDE1, hits give low values 1 | locus YGL253W, strain hxk2, hits give low values 1.01 | locus YGR078C, strain PAC10, hits give low values 0.975 | locus YGR135W, strain pre9, hits give low values 0.971 | locus YGR229C, strain SMI1, hits give low values 0.998 | locus YGR252W, strain gcn5, hits give low values 0.918 | locus YHR013C, strain ard1, hits give low values 1.01 | locus YHR027C, strain rpn1, hits give low values 1.01 | locus YHR030C, strain SLT2, hits give low values 1.01 | locus YHR079C, strain IRE1 (second series), hits give low values 1.01 | locus YHR079C, strain IRE1, hits give low values 1.01 | locus YHR094C, strain hxt1, hits give low values 1.02 | locus YHR129C, strain ARP1, hits give low values 0.995 | locus YHR142W, strain chs7, hits give low values 1.01 | locus YHR200W, strain rpn10, hits give low values 1.02 | locus YIL066C, strain RNR3, hits give low values 0.968 | locus YIL073C, strain SPO22, hits give low values 1.18 | locus YIL125W, strain kgd1, hits give low values 1.01 | locus YIR030C, strain dcg1, hits give low values 1.02 | locus YJL092W, strain hpr5, hits give low values 1 | locus YJL095W, strain BCK1 (second series), hits give low values 1.01 | locus YJL095W, strain BCK1, hits give low values 0.952 and 1.02 | locus YJL115W, strain asf1, hits give low values 1.03 | locus YJL129C, strain trk1, hits give low values 1 | locus YJL134W, strain LCB3, hits give low values 1 | locus YJL154C, strain vps35, hits give low values 1.01 | locus YJL164C, strain tpk1, hits give low values 1.01 | locus YJL166W, strain qcr8, hits give low values 1.02 | locus YJL168C, strain set2, hits give low values 1.02 | locus YJL187C, strain SWE1 (second series), hits give low values 0.986 | locus YJL187C, strain SWE1, hits give low values 1 | locus YJR043C, strain POL32, hits give low values 1 | locus YJR066W, strain TOR1, hits give low values 0.949

Reference: PubChem BioAssay AID1159580 (chemical genetic matrix, 2015)
